Test results: PubChem BioAssay (NCATS)
Results filed as inconclusive are left out. Activity calls are given as the source filed them. Calls come from the whole dose curve; as a rule, active = well fitted inhibition curve with a large enough effect; inconclusive = small, poorly fitted or top-dose-only effect; inactive = flat fitted curve, though single readings scatter. Where a SMILES comes first, the peptide text is derived from it. [ ]: non-standard residue; d: D form. ξ: configuration not given here. ξPhe(βξ-Me) = CC(c1ccccc1)C(N)C(=O)O; GABA = NCCCC(=O)O

Key:
[1] = target: Glutathione peroxidase 1 (Homo sapiens) (UniProt P07203); assay: Primary qHTS Assay for Inhibitors of Recombinant Selenoprotein Glutathione Peroxidase 1 (GPX1) (AID 1845191); settings: recombinant GPX1, GR-coupled NADPH fluorescence, 15 min; series mostly up to 48.8 µM; note: nearly all actives have a fitted effect of over 65% in size; for activity, negative = inhibition: % is set by controls: 0 for no effect and ±100 for the full control effect
In short: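 Recombinant GPX1 (10 nM final) was preincubated with compound for 30 min at room temperature, then reacted with 1 mM GSH, 0.5 mM CHP, 0.5 mM NADPH and 100 nM glutathione reductase; NADPH fluorescence (340/450 nm) was read at 0 and 15 min.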

[2] = target: Phospholipid hydroperoxide glutathione peroxidase GPX4 (Homo sapiens) (UniProt P36969); assay: Primary qHTS Assay for Inhibitors of Recombinant Selenoprotein Glutathione Peroxidase 4 (GPX4) (AID 1845192); settings: recombinant GPX4, GR-coupled NADPH fluorescence, 15 min; series mostly up to 50 µM; note: nearly all actives have a fitted effect of over 65% in size; for activity change, negative = inhibition: % is set by controls: 0 for no effect and ±100 for the full control effect
In short: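 GR-coupled readout: 100 nM GR, 1 mM GSH, 0.5 mM NADPH; NADPH fluorescence (ex 340/em 450 nm) read at t=0 and after 15 min RT. GPX4 200 nM, preincubated 30 min with compound; substrate 0.5 mM CHP.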

[3] = target: Luciferin 4-monooxygenase (Photinus pyralis) (UniProt P08659); assay: Primary firefly luciferase (FLuc) qHTS assay for identification of artifact compounds. (AID 1845220); settings: purified firefly luciferase, luminescence, 5 min; series mostly up to 54.1 µM; note: nearly all actives have a fitted effect of over 60% in size;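 for activity change, negative = inhibition: plate controls were DMSO vehicle for no effect and no enzyme for full effect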
In short: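 Reaction readout was CCD-imaged luminescence, taken 5 min after adding 10 nM purified firefly enzyme to compound-treated wells holding 10 uM luciferin and ATP in pH 7.6 buffer.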

Chain of Phospholipid hydroperoxide glutathione peroxidase GPX4 (Homo sapiens) (P36969 whole entry, looked up): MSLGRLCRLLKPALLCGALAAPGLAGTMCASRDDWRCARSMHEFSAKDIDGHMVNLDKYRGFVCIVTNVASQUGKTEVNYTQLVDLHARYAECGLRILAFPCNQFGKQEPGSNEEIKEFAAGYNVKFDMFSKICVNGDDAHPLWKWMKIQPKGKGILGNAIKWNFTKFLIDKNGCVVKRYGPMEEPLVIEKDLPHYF
Chain of Glutathione peroxidase 1 (Homo sapiens) (P07203 whole entry, looked up): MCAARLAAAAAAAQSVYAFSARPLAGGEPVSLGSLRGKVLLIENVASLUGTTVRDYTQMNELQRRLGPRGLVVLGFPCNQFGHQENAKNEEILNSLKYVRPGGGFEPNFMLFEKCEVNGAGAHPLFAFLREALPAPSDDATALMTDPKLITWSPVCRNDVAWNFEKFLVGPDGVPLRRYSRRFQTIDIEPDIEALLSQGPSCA

COC1CC(OC2CCC3(C)C(=CCC4C3CCC3(C)C(C(C)O)CCC43O)C2)OC(C)C1OC1OC(C)C(OC2OC(COC3OC(COC4OC(CO)C(O)C(O)C4O)C(O)C(O)C3O)C(O)C(O)C2O)C(OC)C1O (centres undefined)
inactive: Potency [1] | Potency [2] | outcome [3] inactive [at 11.6 µM]

CC(=O)N1CCN(NC(=O)c2ccc(F)cc2)CC1
inactive: Potency [1] | Potency [2] | Potency [3]

Cc1nn(C)c2c1C(c1ccc(C(F)(F)F)cc1)C(C#N)=C(N)O2 (centres undefined)
inactive: Potency [1] | Potency [2] | Potency [3]

C=C1CC[C@H]2[C@@H](/C=C(\C)C(=O)[C@@]3(OC(C)=O)C[C@H](C)[C@H](OC(C)=O)[C@@H]3[C@H]1OC(C)=O)C2(C)C
inactive: Potency [1] | Potency [2] | Potency [3]

C/C=C(\C)C(=O)O[C@H]1[C@H](O)[C@]2(COC(C)=O)[C@H](O)C[C@]3(C)C(=CCC4[C@@]5(C)CC[C@H](O[C@@H]6O[C@H](C(=O)O)[C@@H](O[C@@H]7O[C@H](CO)[C@@H](O)[C@H](O)[C@H]7O)[C@H](O)[C@H]6O[C@@H]6O[C@H](CO)[C@@H](O)[C@H](O)[C@H]6O)[C@](C)(CO)C5CC[C@]43C)[C@@H]2CC1(C)C (some centres undefined)
inactive: Potency [1] | Potency [2] | outcome [3] inactive [at 11.6 µM]

COc1cc(CC(COC2OC(CO)C(O)C(O)C2O)c2cc(/C=C/CO)cc(OC)c2O)ccc1O (centres undefined)
inactive: Potency [1] | Potency [2] | Potency [3]

C[C@@H]1O[C@@H](O[C@@H]2[C@@H](O)[C@H](O[C@@H]3[C@@H](O)[C@@H](O)[C@H](O[C@H]4[C@H](OC(=O)[C@]56CCC(C)(C)C[C@H]5C5=CCC7[C@@]8(C)C[C@H](O)[C@H](O[C@@H]9O[C@@H](C)[C@H](O)[C@@H](O)[C@H]9O)[C@@](C)(CO)C8CC[C@@]7(C)[C@]5(C)C[C@H]6O)O[C@H](C)[C@H](O)[C@@H]4O)O[C@H]3C)OC[C@H]2O)[C@H](O)[C@H](O)[C@H]1O (some centres undefined)
inactive: outcome [1] inactive [at 9.52 µM] | activity change, negative = inhibition [2] 0.486% [at 9.73 µM] | outcome [3] inactive [at 11.6 µM]

N#Cc1ccnc(N2C(=O)CC[C@H]2C(=O)N(c2cncc(F)c2)[C@H](C(=O)NC2CC(F)(F)C2)c2ccccc2Cl)c1
inactive: Potency [1] | Potency [2] | Potency [3]

CC1CCC2(O1)C(C)(C)CC(O[C@@H]1O[C@H](CO[C@@H]3OC[C@](O)(CO)[C@H]3O)[C@@H](O)[C@H](O)[C@H]1O)CC2(C)O (some centres undefined)
inactive: Potency [1] | Potency [2] | Potency [3]

CC1(CO)CC[C@]2(C(=O)O[C@@H]3O[C@H](CO)[C@@H](O)[C@H](O)[C@H]3O)CC[C@]3(C)C(=CCC4[C@@]5(C)CC[C@H](O[C@@H]6O[C@H](C(=O)O)[C@@H](O)[C@H](O)[C@H]6O)C(C)(C)C5CC[C@]43C)C2C1 (some centres undefined)
inactive: Potency [1] | Potency [2] | activity change, negative = inhibition [3] -2.66% [at 11.6 µM]

CC1NC(=O)CNC(=O)C(C(C)C)NC(=O)C2CCCN2C(=O)C(C(C)C)NC(=O)C(Cc2c[nH]c3ccccc23)NC1=O (centres undefined) (cyclo(GAWVPV); configuration not given here)
inactive: Potency [1] | Potency [2] | Potency [3]

CC(C)C(C#N)O[C@@H]1O[C@H](CO[C@@H]2OC[C@](O)(CO)[C@H]2O)[C@@H](O)[C@H](O)[C@H]1O (some centres undefined)
inactive: Potency [1] | Potency [2] | Potency [3]

CC1OC(OC2C(O)C(C(=O)O)OC(OC3CCC4(C)C(CCC5(C)C4C=CC4=C6CC(C)(C)CC(O)C6(C)CCC45C)C3(C)C)C2OC2OCC(O)C(O)C2O)C(O)C(O)C1O (centres undefined)
inactive: Potency [1] | Potency [2] | outcome [3] inactive [at 11.6 µM]

CC1CCC2(C)C(CC(O)C(O)C23CO3)C1(C)CCC1=CC(=O)OC1O (centres undefined)
inactive: Potency [1] | Potency [2] | Potency [3]

CC(C)(O)C1=CCC23COC(C2)C(O)(C(=O)O)CCC13 (centres undefined)
inactive: Potency [1] | Potency [2] | Potency [3]

C/C(=C\CCC(C)(O)c1ccc(C)cc1)C(=O)O (centres undefined)
inactive: Potency [1] | Potency [2] | Potency [3]

O=C1Nc2ccc(O)cc2O[C@H]1O[C@@H]1O[C@H](CO)[C@@H](O)[C@H](O)[C@H]1O
inactive: Potency [1] | Potency [2] | Potency [3]

CC1(C)CCCC2(C)C(CO)C3CCC2C31 (centres undefined)
inactive: Potency [1] | Potency [2] | Potency [3]

COc1c(C(CC(C)C)OC(C)=O)ccc(Oc2c(O)cc(C)cc2/C=C/C(C)=O)c1C(=O)O (centres undefined)
inactive: Potency [1] | Potency [2] | Potency [3]

C=C1[C@H]2CC[C@]3(O)[C@@](CC[C@@H]4[C@](C)(C(=O)O)CCC[C@]43C)(C2)[C@H]1OC(=O)/C(C)=C\C
inactive: Potency [1] | Potency [2] | Potency [3]

CC(=O)O[C@H](C[C@@H](C)[C@H]1C(=O)[C@H](O)[C@@]2(C)[C@@H]3CCC4C(C)(C)[C@@H](O[C@@H]5OC[C@H](O)[C@H](O)[C@H]5O)CC[C@@]45C[C@@]35CC[C@]12C)[C@@H]1OC1(C)C (some centres undefined)
inactive: Potency [1] | Potency [2] | Potency [3]

CC1CCC2C(C(=O)O)=CC3C(O)C(C)(C)CC123 (centres undefined)
inactive: Potency [1] | Potency [2] | Potency [3]

Cc1ccc(Sc2cncc3sc(C(N)=O)cc23)cc1
inactive: Potency [1] | Potency [2] | Potency [3]

CC(=O)N[C@H](Cc1ccc(O)cc1)C(=O)N[C@H](CCCN=C(N)N)C(=O)N[C@H](Cc1ccccc1)C(N)=O (Ac-[dY]-[dR]-[dF]-NH2)
inactive: Potency [1] | Potency [2] | Potency [3]

CC1(C)C(=O)N2c3ccccc3[C@]3(CC(n4cnc5ccccc5c4=O)C(=O)O3)[C@H]2N1O (some centres undefined)
inactive: Potency [1] | Potency [2] | Potency [3]

CC(C)CC1NC(=O)C(C(C)c2ccccc2)NC(=O)C(C(C)C)NC(=O)C(C)NC(=O)CCCNC(=O)C(Cc2c[nH]c3ccccc23)NC(=O)C(C)NC1=O (stereo not drawn) (cyclo([GABA]AV[ξPhe(βξ-Me)]LAW); configuration not given here)
inactive: Potency [1] | Potency [2] | Potency [3]

C=C1CCC[C@]2(C)C[C@]3(O)OC(=O)C(C)=C3C[C@@H]12
inactive: Potency [1] | Potency [2] | Potency [3]

CON(C)C(=O)N1N=C(c2cc(F)ccc2F)S[C@@]1(CCCN)c1ccccc1
inactive: Potency [1] | Potency [2] | Potency [3]

C=CC1(C)CC(OC(=O)C(=C)C(O)COC(C)=O)C(C(=C)C(=O)OC)C(O)C1C(=C)CO (centres undefined)
inactive: Potency [1] | Potency [2] | Potency [3]

C=CC1C(O[C@@H]2O[C@H](CO)[C@@H](O)[C@H](O)[C@H]2O)OC=C(C(=O)OC)C1Cc1nccc2c1[nH]c1ccccc12 (some centres undefined)
inactive: Potency [1] | Potency [2] | Potency [3]

CC(C)C(=O)O[C@@H]1[C@@H](O)[C@@H](O[C@H]2O[C@H](CO)[C@@H](O)[C@H](O)[C@H]2O)O[C@H](CO)[C@H]1O
inactive: Potency [1] | Potency [2] | Potency [3]

CC1OC(OC2C(CO)OC(OCC3OC(OC(=O)C45CCC(C)(C)CC4C4=CCC6C7(C)CCC(OC8OC(C(=O)O)C(O)C(OC9OC(CO)C(O)C(O)C9O)C8O)C(C)(C)C7CCC6(C)C4(C)CC5)C(O)C(O)C3O)C(O)C2O)C(O)C(O)C1O (centres undefined)
inactive: activity, negative = inhibition [1] -12.7% [at 9.52 µM] | activity change, negative = inhibition [2] -11.9% [at 9.73 µM] | activity change, negative = inhibition [3] -1.13% [at 11.6 µM]

O=C(CCCCc1ccc2ccccc2c1)C(F)(F)F
inactive: Potency [1] | Potency [2] | Potency [3]

C=C1C(=O)OC2/C=C(\C)CC/C=C(\C(=O)O)CC/C=C(\C)CCC12 (centres undefined)
inactive: Potency [1] | Potency [2] | Potency [3]

C[C@@H]1O[C@@H](O[C@H]2[C@H](O[C@H]3[C@H](O[C@H]4CC[C@@]5(C)C(CC[C@]6(C)C5CC=C5[C@@H]7CC(C)(C(=O)O)C[C@@H](O)[C@]7(C)CC[C@]56C)[C@@]4(C)CO)O[C@H](C(=O)O)[C@@H](O)[C@@H]3O)O[C@H](CO)[C@H](O)[C@@H]2O)[C@H](O)[C@H](O)[C@H]1O (some centres undefined)
inactive: Potency [1] | Potency [2] | activity change, negative = inhibition [3] 0.24% [at 11.6 µM]

COc1cc(C2c3cc(O)c(OC)cc3CC(CO)C2CO)ccc1O (centres undefined)
inactive: Potency [1] | Potency [2] | Potency [3]

C=C1CC[C@H]2[C@@](C)(CCC(O)[C@@]2(C)CO)[C@@H]1C/C=C(/C(=O)O)C(O)CO (some centres undefined)
inactive: Potency [1] | Potency [2] | Potency [3]

CCCCCCc1cccc(NC(=O)[C@H](N)CCP(=O)(O)O)c1
inactive: Potency [1] | Potency [2] | activity change, negative = inhibition [3] 2.4% [at 11.6 µM]

C[C@@H]1O[C@@H](O[C@H]2[C@H](O[C@H]3[C@H](O[C@H]4CC[C@@]5(CO)C(CC[C@]6(C)C5CC=C5C7CC(C)(C)C[C@@H](O)[C@]7(C)CC[C@]56C)C4(C)C)O[C@H](C(=O)O)[C@@H](O)[C@@H]3O)OC[C@@H](O)[C@@H]2O)[C@H](O)[C@H](O)[C@H]1O (some centres undefined)
inactive: Potency [1] | Potency [2] | outcome [3] inactive [at 11.6 µM]

COC(=O)C12C(=O)C(C)=C(O)C1(C)C(C)=CC1C34CCC(OC3=O)C(C)(C)C4CCC12C (centres undefined)
inactive: Potency [1] | Potency [2] | Potency [3]

CCC(=O)N[C@@H]1Cc2ccccc2[C@H](c2ccccc2)C1
inactive: Potency [1] | Potency [2] | Potency [3]

COC(=O)C1=CO[C@@H](O[C@@H]2O[C@H](CO)[C@@H](O)[C@H](O)[C@H]2O)[C@@H]2[C@@](C)(O)[C@@H](O)C[C@]12O
inactive: Potency [1] | Potency [2] | Potency [3]

C=C1CC2[C@]3(C)C(=C(O)C(=O)[C@@]2(C)[C@]2(C(=O)OC)C(=O)C(C)OC(=O)[C@@]12C)C(C)(C)C(=O)CC3O (some centres undefined)
inactive: Potency [1] | Potency [2] | Potency [3]

CC1(C)CC(=O)N(CCCCN2CCN(c3ncccn3)CC2)C(=O)C1
inactive: Potency [1] | Potency [2] | Potency [3]

CC1(C)OC(=O)C(OCC2CC2)=C1c1ccc(S(C)(=O)=O)cc1
inactive: Potency [1] | Potency [2] | Potency [3]

COc1ccc2c(c1)OC[C@]1(O)c3cc4c(cc3O[C@H]21)OCO4
inactive: Potency [1] | Potency [2] | Potency [3]

CCOC(=O)c1c(C)nn(-c2cccc([N+](=O)[O-])c2)c1C
inactive: Potency [1] | Potency [2] | Potency [3]

CC(C)c1cc2c(c(O)c1O[C@@H]1O[C@H](CO)[C@@H](O)[C@H](O)[C@H]1O)CC1(O)CCC(O)C(C)(C)C1CC2 (some centres undefined)
inactive: Potency [1] | Potency [2] | Potency [3]
